Reference: PubChem BioAssay AID619 (University of Pittsburgh Molecular Library Screening Center, 2007)
In all, about 97,000 compounds went through this assay and about 520 (0.54%) were called active. What follows is part of a selection rich in actives, with near analogues and random picks from the rest. Unmarked numbers belong to inactive results.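 Rule for the calls: active = inhibition of 50% or more in the single-concentration screen; inactive = inhibition below 50%.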

Molecular target: Serine/threonine-protein kinase PLK1 (Homo sapiens) (UniProt P53350)
Experiment: human PLK1 kinase inhibitors, primary screen, biochemical, TR-FRET (AID 619);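 note: 0% = DMSO max control and 100% = H-89 dihydrochloride min control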
Conditions: recombinant PLK1 kinase, TR-FRET peptide phosphorylation; at 10 µM; stronger effect = higher value

Serine/threonine-protein kinase PLK1 (Homo sapiens), sequence (P53350 whole entry, looked up): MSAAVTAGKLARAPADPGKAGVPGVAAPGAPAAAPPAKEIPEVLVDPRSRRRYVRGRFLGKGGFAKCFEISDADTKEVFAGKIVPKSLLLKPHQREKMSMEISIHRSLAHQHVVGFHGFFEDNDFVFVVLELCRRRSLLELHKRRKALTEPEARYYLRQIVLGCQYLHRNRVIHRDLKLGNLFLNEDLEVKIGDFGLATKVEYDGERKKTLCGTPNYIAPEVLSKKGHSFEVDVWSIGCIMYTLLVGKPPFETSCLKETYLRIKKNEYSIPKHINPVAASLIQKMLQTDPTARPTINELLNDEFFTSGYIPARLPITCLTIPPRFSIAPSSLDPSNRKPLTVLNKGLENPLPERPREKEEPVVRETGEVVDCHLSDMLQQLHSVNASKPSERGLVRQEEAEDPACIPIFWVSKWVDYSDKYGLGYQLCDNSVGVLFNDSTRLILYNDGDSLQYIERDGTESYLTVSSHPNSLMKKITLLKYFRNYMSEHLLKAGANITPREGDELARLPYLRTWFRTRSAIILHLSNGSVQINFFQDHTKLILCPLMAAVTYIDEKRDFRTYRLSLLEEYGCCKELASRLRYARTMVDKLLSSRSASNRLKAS

Row | Compound | inhibition
1 | COc1ccc(-c2nc(CS(=O)CC(=O)NCc3ccccn3)c(C)o2)cc1 (configuration not stated) | -9.42%
2 | C=CCNC(=S)N/N=C/c1ccc(OCc2ccccc2)cc1 | 7.95%
3 | CCOC(=O)c1c(C)oc2cc(Br)c(OCC(N)=O)cc12 | -3.79%
4 | COc1ccccc1CNC(=O)c1ccc(SC)cc1OC | -11.5%
5 | CC(=O)N/C(=C/c1ccc(Cl)cc1)C(=O)NCCc1c[nH]c2ccccc12 | -8.99%
6 | Cc1ccc(NC(=S)Nc2ncccc2C)c(C)c1 | -6.19%
7 | CCOC(=O)N1CCN(C(c2cccnc2)c2ccc3cccnc3c2O)CC1 (configuration not stated) | 5.49%
8 | CCN1CCN(C(=O)c2cc3cc4ccc(OC)cc4nc3s2)CC1 | -4.82%
9 | COc1ccc(C(=O)c2c(C)oc3cc([N+](=O)[O-])c(O)c([N+](=O)[O-])c23)cc1 | -2.19%
10 | COc1ccc(-c2nc(CS(=O)CC(=O)N3CCc4ccccc4C3)c(C)o2)cc1 (configuration not stated) | -0.36%
11 | COc1ccc(C(C#N)N2N=C(C)CC2(C)C)cc1 (configuration not stated) | -2.1%
12 | CCOc1ccccc1C1CC(c2ccccc2)Nc2nc(N)nn21 (configuration not stated) | 64% (active)
13 | COc1ccc(C(=O)Nc2ncc3c(n2)-c2ccccc2CC3)cc1 | -1.84%
14 | O=C(O)CCC(=O)NCc1ccc(C(=O)O)cc1 | -9.7%
15 | COCCCNC(=O)C1CC(=O)N(CCc2ccccc2)C1 (configuration not stated) | -12.8%
16 | C=CCn1cnc2scc(-c3ccccc3)c2c1=O | -17.6%
17 | CC1(C)Cc2c(sc3nc(SCC(=O)NCc4ccccc4)n(-c4ccccc4)c(=O)c23)CS1 | -3.27%
18 | CN(CCC#N)c1ncnc2scc(-c3ccccc3)c12 | 54.3% (active)
19 | O=c1cc(C(F)(F)F)[nH]c(=O)n1C1CCCCC1 | -12.1%
20 | CCOC(=O)C1=C(NC(=S)NC(=O)c2ccccc2)c2ccccc2CC1(C)C | 5.6%
21 | Cc1onc(-c2ccccc2)c1C(=O)N1CCOCC1 | -6.08%
22 | CC1Cc2ccccc2N1C(=O)c1cc2sccc2n1Cc1ccccc1 (configuration not stated) | -10.7%
23 | Cc1ccc(Cc2cnc(NC(=O)/C(C#N)=C/c3ccc(-c4cccc([N+](=O)[O-])c4)o3)s2)cc1 | -5.56%
24 | Cc1cc(C)c2nc(NC(=O)C3CCCO3)sc2c1 (configuration not stated) | -2.38%
25 | COc1nc(-c2ccc(Cl)cc2)ccc1-c1noc(-c2cccs2)n1 | -90.7%

Row | Compound | inhibition
26 | CCOC(=O)Nc1ccc2c(c1)N(C(=O)CCN1CCN(CCO)CC1)c1ccccc1CC2 | -25.9%
27 | CCOC(=O)C1=C(C)NC2=C(C(=O)CC(C)(C)C2)C1c1ccsc1 (configuration not stated) | -9.3%
28 | O=C(Nc1ccc2c(c1)OCCO2)C(c1ccc(F)cc1)N1CCCCC1 (configuration not stated) | 1.96%
29 | O=C(NCCCCCCCCCNC(=O)C(F)(F)F)C(F)(F)F | -9%
30 | Cn1c(=O)[nH]c(=O)c2c1nc(NCCCn1ccnc1)n2Cc1cccc(Br)c1 | 51.2% (active)
31 | COc1ccc(C(C(=O)NCc2ccccc2)N(Cc2cccs2)C(=O)c2cnccn2)cc1 (configuration not stated) | -8.73%
32 | O=C(NCc1ccccn1)c1cc(-c2ccccc2Cl)on1 | -11.3%
33 | CC(Oc1ccc(F)cc1F)C(=O)/C=C/N(C)C (configuration not stated) | 0.09%
34 | CC(=O)Nc1cccc(NC(=O)c2c(-c3ccccc3)noc2C)c1 | -5.51%
35 | c1cncc(-c2nnc3n2C2(CCCCC2)Cc2ccccc2-3)c1 | -8.5%
36 | Cc1ccc(C2=CSC3=NS(=O)(=O)CCN23)cc1C | -12.2%
37 | O=C(Cn1cncn1)N/N=C/c1c2ccccc2cc2ccccc12 | -1.05%
38 | CCC(=O)NNc1cc(=O)c2c(=O)n(C)c(=O)n(C)c2[nH]1 | -9.06%
39 | CN(C(=O)CSc1nnc(N)s1)c1c(N)n(Cc2ccccc2)c(=O)[nH]c1=O | -0.95%
40 | CCC(=O)NCCc1nc2ccccc2n1CC | -12.5%
41 | Cc1cccc(C(=O)Nc2ccccc2-c2nnn(CC(=O)Nc3ccc4c(c3)OCCO4)n2)c1 | -19.8%
42 | Cc1cccc(N2C(=O)SC(N(CC(=O)O)c3cccc(C)c3)C2=O)c1 (configuration not stated) | 68.7% (active)
43 | COc1ccc(/C=C/C(=O)Nc2c(C)nn(C)c2C)cc1COc1ccc(Br)cc1 | -7.02%
44 | O=C1c2ccccc2C(=O)N1CC1c2ccccc2CCN1S(=O)(=O)c1ccccc1 (configuration not stated) | -13.2%
45 | CCSc1nnc(NC(=O)Cc2ccccc2OC)s1 | -15.2%
46 | COc1ccc(-c2cc(C3CCN(c4ncccc4[N+](=O)[O-])CC3)[nH]n2)cc1 | -0.7%
47 | O=C(O)c1ccccc1NC(=S)NC(NC(=O)c1ccccc1[N+](=O)[O-])C(Cl)(Cl)Cl (configuration not stated) | -10.3%
48 | CCOC(=O)c1cc(C#N)c(N2CCCCC2)nc1-c1ccccc1 | -7.56%
49 | CCOc1[nH]n(-c2ccc(Cl)cc2)c(=O)c1C=Nc1ccc(O)cc1 | -12.9%
50 | O=C(Nc1ccc2c(c1)CCC2)c1cccc(S(=O)(=O)N2CCN(c3ccc(F)cc3)CC2)c1 | -5.86%

Row | Compound | inhibition
51 | O=C(CSc1ncnc2c1cnn2CCc1ccccc1)Nc1ccc(F)cc1 | -7.32%
52 | Cc1cc(OCCOc2cccc3cccnc23)c(C)cc1Cl | -13.9%
53 | CNC(=O)CSc1nnc(CCc2ccccc2)n1-c1ccccc1 | -5.54%
54 | COCC(=O)Nc1ccc(Br)cc1 | 2.4%
55 | O=C(Nc1cccc(F)c1)c1ccc(S(=O)(=O)N2CCCC2)cc1 | 72.1% (active)
56 | Cc1[nH]n(-c2ccc([N+](=O)[O-])cc2)c(=O)c1C=NCCN1CCN(C(=O)c2ccccc2F)CC1 | -16.1%
57 | CCCc1nc(NCc2ccc3c(c2)OCO3)c2nnn(Cc3ccccc3Cl)c2n1 | -9.3%
58 | CNC(=O)CN1C(=O)c2ccccc2S1(=O)=O | 58.4% (active)
59 | Cc1onc(-c2ccccc2)c1C(=O)Nc1ccccc1C#N | 66.8% (active)
60 | Cc1ccoc1C(=O)Nc1cccc(Oc2ccccc2)c1 | 1.94%
61 | Fc1ccccc1COc1ccccc1CNCc1ccncc1 | -5.47%
62 | CCCCNC(=O)CCn1c(=S)[nH]c2cc3c(cc2c1=O)OCO3 | -10.8%
63 | Cc1ccc(S(=O)(=O)NCC(C)NS(C)(=O)=O)cc1 (configuration not stated) | -7.03%
64 | O=C(c1cccc(F)c1)N1CCC(O)(c2cccnc2)CC1 | -11.3%
65 | CCn1c(SCCC(C)C)nnc1-c1c[nH]c2ccccc12 | 57.8% (active)
66 | COc1ccc(-c2nc(CS(=O)CC(=O)NCc3cccnc3)c(C)o2)cc1OC (configuration not stated) | 78.2% (active)
67 | N#CC1=C(N)N(c2ccccc2)C2=C(C(=O)CCC2)C1c1ccccc1 (configuration not stated) | -9.12%
68 | CN1CCN(c2ccc(NC(=O)COc3ccc(Cl)cc3Cl)cc2)CC1 | 3%
69 | COc1ccc(CN(Cc2ccco2)S(=O)(=O)c2ccc(S(=O)(=O)N3CCCC3)cc2)cc1 | -1.36%
70 | Nc1ccc(-n2nncc2-c2ccco2)cc1 | -4.39%
71 | CCOC(=O)Cc1csc(NC(NC(=O)OCC)(C(F)(F)F)C(F)(F)F)n1 | -10.9%
72 | O=C(/C=C/Nc1ccccc1OC(F)(F)F)C(F)(F)F | -3.23%
73 | CC1CC(C)CN(C(=O)CSc2nnc(CSc3ncccn3)n2C)C1 (configuration not stated) | -3.56%
74 | Cc1ccc2nc(SC(C)C(=O)NCc3ccco3)[nH]c2c1 (configuration not stated) | 1.32%
75 | CCN1C(=O)C(CC(=O)Nc2cc(C)ccc2C)SC1=Nc1ccc(S(N)(=O)=O)cc1 (configuration not stated) | -2.89%

Row | Compound | inhibition
76 | CCCC(C(=O)n1nc(C)cc1C)C(NS(=O)(=O)c1ccc(C)cc1)c1ccccc1 (configuration not stated) | -12%
77 | c1ccc(CCC2=NCCn3cccc32)cc1 | -1.03%
78 | Cc1c(Nc2cc(N3CCCC(C)C3)c3nonc3c2[N+](=O)[O-])c(=O)n(-c2ccccc2)n1C (configuration not stated) | -8.74%
79 | O=C(/C=C/c1ccccc1)N/C(=C/c1ccccc1)C(=O)Nc1ccccc1O | -4.44%
80 | O=C(Nc1nnc(SCc2c(Cl)cccc2Cl)s1)C1CCCO1 (configuration not stated) | 2.16%
81 | C=CCNc1nc(N)c(C(=C(C#N)C#N)c2ccccc2)s1 | -9.14%
82 | COC(=O)C1C(=O)NCC1c1ccc(C)cc1 (configuration not stated) | -7.84%
83 | CCCOn1c(-n2nc(C)cc2C)nc2ccccc2c1=O | -12.7%
84 | Cc1noc(C)c1COC(=O)c1cc2ccccc2cc1O | -5.75%
85 | COc1ccc(C2=Nc3cc(C)ccc3OC2)cc1 | -6.91%
86 | CC1CN(c2cc(=O)n(-c3cccc(Br)c3)c(=O)[nH]2)CC(C)O1 (configuration not stated) | -9.28%
87 | CCC(C)NC(=O)CCCc1ccccc1 (configuration not stated) | 3.26%
88 | COc1ccccc1NS(=O)(=O)N(C)C | -7.41%
89 | CCC(C)Sc1nc(C)nc2c1c(=O)n(C)c(=O)n2C (configuration not stated) | 52.6% (active)
90 | Cc1ccccc1-n1c(C)cc(/C=N/NC(=O)c2ccc(CN3CCOCC3)cc2)c1C | -16%
91 | CC(=O)Nc1ccc(NC(=O)c2sc3nc4c(c(-c5ccc(C)cc5)c3c2N)CCC4)cc1 | -27.3%
92 | Cn1c(=O)c2c(SCC(=O)N3CCOCC3)nc(C3CC3)nc2n(C)c1=O | 36.6%
93 | CC1=CC(=O)C=CC1(C)C(Cl)(Cl)Cl (configuration not stated) | -6.25%
94 | CN1CCN(c2cc(=O)n(-c3ccc(Cl)cc3)c(=O)[nH]2)CC1 | 67.4% (active)
95 | Cc1nc2cc(NC(=O)CSc3nc4c(C)cccc4cc3C#N)ccc2s1 | -34.1%
96 | CN(Cc1ccccc1)C(=O)COc1ccccc1 | -6.87%
97 | CC(c1ccccc1)n1c(NCCCn2ccnc2)nc2c1c(=O)[nH]c(=O)n2C (configuration not stated) | -13.2%
